# Measurements reported in publication PMC4336329 (PLoS ONE, 2015).
# Hit rate of the full screen: of about 310,000 compounds, about 14,000 (4.5%) showed an effect of 50% or more. Effects have a minus sign here. The sample holds strong results, similar compounds and a random draw of the others, so the mix is not that of the screen.
# Target: human ether-à-go-go-related gene (hERG) potassium channel (human, UniProt Q12809)
# Experiment: primary screen, population patch clamp on CHO cells stably expressing hERG; higher = less effect of the substance
# 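Note: peak tail current of the secondary pulse compared with the same well before compound.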
# human ether-à-go-go-related gene (hERG) potassium channel, sequence (Q12809 whole entry, looked up): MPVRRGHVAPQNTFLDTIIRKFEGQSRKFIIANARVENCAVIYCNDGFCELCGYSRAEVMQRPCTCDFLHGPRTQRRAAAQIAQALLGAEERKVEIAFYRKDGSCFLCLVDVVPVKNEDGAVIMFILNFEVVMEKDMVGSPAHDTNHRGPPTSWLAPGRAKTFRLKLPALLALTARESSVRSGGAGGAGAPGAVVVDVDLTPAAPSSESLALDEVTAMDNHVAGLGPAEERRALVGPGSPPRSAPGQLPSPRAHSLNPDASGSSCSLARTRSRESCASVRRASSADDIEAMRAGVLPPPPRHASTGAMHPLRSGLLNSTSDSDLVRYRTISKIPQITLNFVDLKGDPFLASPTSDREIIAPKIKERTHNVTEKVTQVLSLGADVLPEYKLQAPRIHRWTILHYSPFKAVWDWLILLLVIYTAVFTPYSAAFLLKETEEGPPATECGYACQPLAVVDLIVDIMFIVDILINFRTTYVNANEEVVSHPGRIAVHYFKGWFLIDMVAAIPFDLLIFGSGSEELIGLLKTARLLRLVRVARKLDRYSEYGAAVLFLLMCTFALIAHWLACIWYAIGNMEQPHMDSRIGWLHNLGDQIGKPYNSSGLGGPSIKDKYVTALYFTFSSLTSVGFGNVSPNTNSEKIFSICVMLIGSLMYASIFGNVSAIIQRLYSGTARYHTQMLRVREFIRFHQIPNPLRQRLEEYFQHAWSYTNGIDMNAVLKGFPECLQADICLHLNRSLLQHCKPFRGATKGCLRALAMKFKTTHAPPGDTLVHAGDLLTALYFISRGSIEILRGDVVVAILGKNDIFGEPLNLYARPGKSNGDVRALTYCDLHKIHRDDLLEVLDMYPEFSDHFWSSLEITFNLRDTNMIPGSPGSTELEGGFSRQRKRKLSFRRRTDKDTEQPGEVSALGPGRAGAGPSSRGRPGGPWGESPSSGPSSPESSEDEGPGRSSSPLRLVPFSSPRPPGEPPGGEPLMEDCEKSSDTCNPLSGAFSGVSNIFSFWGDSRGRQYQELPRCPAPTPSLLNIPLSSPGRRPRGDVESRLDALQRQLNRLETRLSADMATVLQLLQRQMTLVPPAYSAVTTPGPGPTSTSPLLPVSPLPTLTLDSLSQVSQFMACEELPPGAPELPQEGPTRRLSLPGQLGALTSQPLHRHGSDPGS
row,SMILES,"hERG current change (%, negative = inhibition) at 10uM [%]"
1,O=C(c1ccc([N+](=O)[O-])cc1)N1CCCC1,4.5
2,CCCc1cc(=O)[nH]c(SCC(=O)Nc2nonc2C)n1,4.4
3,CC(C(=O)N1CCc2ccccc21)N(C)CC(=O)Nc1ccccc1Cl (centres unmarked),-29.2
4,O=C(CC1CCCCC1)Nc1ccccc1-c1ccccc1,6.47
5,C[C@H]1C=C(C(=O)N2CCN(Cc3ccc4c(c3)OCO4)CC2)O[C@@H](OCc2ccc(CO)cc2)C1,-70.7
6,O=C(CSc1nnnn1-c1ccccc1)N1CCN(C(=O)c2ccco2)CC1,-49.4
7,COc1cc(C(=O)NCc2ccco2)c(Br)c(OC)c1OC,-4.22
8,Cc1cc(C)c2nc(N3CCC(C(=O)N4CCCC4)CC3)sc2c1,-67.7
9,COc1ccc(CNC(=O)CN(C)S(=O)(=O)c2ccc(Cl)cc2)cc1,-20.4
10,CC1=C(C(=O)Nc2ccccc2)C(c2ccc(O)cc2)N2C(=O)CSC2=N1 (centres unmarked),3.47
11,CSc1ccc(/C=C(/NC(=O)c2ccccc2)C(=O)NCCCn2ccnc2)cc1,-60.8
12,COc1ccccc1NC(=S)N(Cc1ccco1)Cc1cc2ccc(C)c(C)c2[nH]c1=O,-8.05
13,O=C(Nc1cnn(Cc2ccc(F)cc2)c1)C(c1ccccc1)c1ccccc1,-30.1
14,O=C(NCCC1CCCCN1S(=O)(=O)c1cccs1)C(=O)Nc1ccc(F)cc1 (centres unmarked),-6.79
15,CCOC(=O)C1(Cc2ccccc2)CCCN(CCO)C1 (centres unmarked),6.18
16,Cc1ccc(-c2nc(CS(=O)CC(=O)NCCN3CCCC3)c(C)o2)cc1 (centres unmarked),-5.74
17,N=c1c2c(ncn1Cc1ccco1)Oc1cc(O)ccc1C2c1ccccc1 (centres unmarked),-74.1
18,CCN(CC)CCN1C(=O)c2ccccc2NC1c1ccc(Br)cc1 (centres unmarked),-85.7
19,CC(CN(C)Cc1nc(Cc2cccc(C(F)(F)F)c2)no1)CN1CCCC1 (centres unmarked),-63.2
20,CCC(C)NC(=O)CSc1nnc(-c2cc(-c3cccs3)nc3ccccc23)o1 (centres unmarked),-0.833
21,CCn1c(=O)n(CCc2ccccc2)c(=O)c2c3c(sc21)CCCC3,1.05

row,SMILES,"hERG current change (%, negative = inhibition) at 10uM [%]"
1,Cc1ccc2[nH]c(O)c(N=NC(=O)C3CC3c3ccccc3)c2c1Br (centres unmarked),-55.7
2,CN(CCc1ccccn1)C1CCCN(S(=O)(=O)c2ccccc2Cl)C1 (centres unmarked),-46.5
3,COc1cc(COCC(O)CN2CCCCC2C)cc(OC)c1OC.Cl (centres unmarked),20.6
4,C#CCOCCOCCOCCNc1nc(N2CCN(C(=O)CCCCCCCCCCNC(=O)[C@H](CO)n3cc(CCCSC)nn3)CC2)nc(N2CCN(C(=O)CCCCCCCCCCNC(=O)[C@H](CO)n3cc(CCCSC)nn3)CC2)n1,4.57
5,CCCn1cc(CN2CCCC(CNC(=O)c3ccc(F)cc3)C2)c(C)n1 (centres unmarked),-25.5
6,O=c1[nH]c2ccccc2nc1-c1cccs1,1.66
7,Cc1ccc(NCC(=O)N/N=C\c2cccc(O)c2)cc1,1.98
8,CCCCC1CC(C)(C(=O)CSc2nc3ccccc3s2)OC1=O (centres unmarked),-0.178
9,CCNc1ccc(S(=O)(=O)N(C)C)cc1NCC(=O)Nc1ccc(F)c(Cl)c1,-4.33
10,Cc1oc(-c2ccc(-c3ccccc3)cc2)nc1CN(CCO)C(C)C,-44.1
11,CC1CCCC(C)N1C(=O)COC(=O)C1CCN(S(=O)(=O)c2c(Cl)cccc2Cl)CC1 (centres unmarked),-30.1
12,CC(C)NC(=O)CSc1nc(N)c(NC(=O)c2ccco2)c(=O)[nH]1,14.7
13,CN1CCN(Cc2nc3ccccc3n2C)CC1,-0.083
14,CCCOc1ccc(C(=O)OCCN2CCCCC2)c(O)c1.Cl,-58.7
15,O=C(O)CC(CC(=O)Nc1ccc(C(=O)O)cc1)c1ccccc1 (centres unmarked),12.9
16,Cc1c(NC(=O)C(C)N(c2ccccc2)S(C)(=O)=O)c(=O)n(-c2ccccc2)n1C (centres unmarked),18.7
17,O=C(NNC(=O)c1ccccc1OCc1ccccc1Cl)c1csc(N2CCOCC2)n1,31
18,CN(CC(=O)Nc1ccccc1Br)C(=O)c1ccc(-c2ccc(Cl)cc2)o1,5.51
19,CCC(C)NC(=O)c1ccccc1NC(=O)Nc1ccccc1 (centres unmarked),3.24
20,O=c1cc(Nc2cccc(Br)c2)[nH]c(=O)[nH]1,-11.5
